Values joined by “and” are separate entries in the source; they are usually repeats but may differ in a detail not shown here. Equal entries are not always repeated. This is part of a sample that, as a whole, favours compounds with a hit. Of some 83,000 tested, about 20% had one in any assay.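 Single-dose data. Exposure time 48 hours. Values below 10 considered active.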 Values without a mark were called inactive. Active and inactive are the calls of the source.
The compounds below were run on MDA-MB-468 breast (assay: NCI-60 one-dose screen, 48 h (100 = growth as untreated, 0 = no growth, -100 = all killed)). Conditions: 10 µM unless noted.
`COc1ccc(-c2nc3ccc(-c4nnc(SCC(=O)Nc5ccc(C(C)=O)cc5)o4)cc3[nH]2)cc1` was tested, and the growth was 109%.
With `OCCCc1n(Cc2ccc3ccccc3c2)c2ccccc2[n+]1Cc1ccc2ccccc2c1` the growth was -27.7% (active).
`O=C(NO)c1ccc(-n2nc(-c3ccccc3)c3ccccc32)cc1` gave a growth of 52.9%.
`CCOC(=O)c1cnc2c(-c3ccc(Cl)c(Cl)c3)cnn2c1` gave a growth of 85.4%.
Work on `CCCCCCCCCCCCCCCCCCNC(=O)[C@H]1CSC(c2ccc(F)c(OC)c2)N1` (stereo not given in full) yielded a growth of 44.1%.
For `Nc1c(C(=O)Nc2ccccc2F)sc2nc3c(cc12)C(=O)CCC3`, the growth was -15.2% (active).
With `Oc1ccc(C(c2ccc(O)cc2)c2ccc(Cl)cn2)cc1` the growth was -30.9% (active).
In the case of `O=C1c2cc3c(cc2-c2c1c1cc(F)c(F)cc1c(=O)n2CCCn1ccnc1)OCO3`, the growth is reported as -53.6% (active).
In the case of `NC(=S)N/N=C(/c1cccs1)C1CC1`, the growth is reported as 37.4%.
Work on `O=C1CC(c2nc3ccccc3s2)CN1C1CCCCC1` (stereo not given) yielded a growth of 104%.
Compound `O=C(O)[C@@H]1c2ccccc2-c2ccccc2[C@H]1C(=O)O` has a growth of 97.5%.
With `Cc1ccc(N)cc1S(=O)(=O)O` the growth was 127% and 110%.
`CC[C@]1(O)CC2CN(CCc3c([nH]c4ccccc34)C(C(=O)OC)(c3cc4c(cc3OC)N(C=O)[C@H]3[C@@](O)(C(=O)OC)[C@H](OC(C)=O)[C@]5(CC)[C@@H]6C[C@@H]6CN6CC[C@]43[C@@H]65)C2)C1` (stereo not given in full) gave a growth of 22.9%.
For `Cc1c2cc[nH]c(=O)c2c(C)c2c1[nH]c1ccc(OC(=O)c3ccccc3)cc12`, the growth was 12.6%.
`Nc1nc2nnc(-c3ccccc3)c(-c3ccccc3)n2n1` was tested, and the growth was 99.9%.
With `O=CN(SSN(C=O)C1CCCCC1)C1CCCCC1` the growth was 108%.
For `C[C@H]1[C@H](C)CC[C@]2(C(=O)OCCOCCOCC[P+](c3ccccc3)(c3ccccc3)c3ccccc3)CC[C@]3(C)C(=CC[C@@H]4[C@@]5(C)CC[C@H](OC(=O)C(Cl)Cl)C(C)(C)[C@@H]5CC[C@]43C)[C@H]12`, the growth was -21.5% (active).
`CCCC1(c2ccccc2)NC(=O)NC1=O` (stereo not given) gave a growth of 104%.
For `CCCCCCCCCCCCNC(=O)[C@H]1CSC(c2ccsc2)N1` (stereo not given in full), the growth was -74.1% (active).
`O=C(/C=C/c1cccc(O)c1)c1cccc(-n2cc(-c3ccc(Cl)cc3)[nH]c2=O)c1` gave a growth of 37.6%.
In the case of `O=C(OCC1CCCO1)c1ccc([N+](=O)[O-])cc1` (stereo not given), the growth is reported as 88.9%.
`C#Cc1ccc(-n2c(/C=C/c3cc(OC)cc(OC)c3)nc3ncccc3c2=O)cc1` was tested, and the growth was 37.4%.
In the case of `O=C(Nc1cccc(-n2ccc3c(NC(=O)c4ccccc4)nccc32)c1)Nc1cc(C(F)(F)F)cc(C(F)(F)F)c1`, the growth is reported as 7.42% (active).
`N#C/C(=C1C=C/C(=N/O)C(Cl)=C/1)c1ccc(Cl)cc1` was tested, and the growth was -8.37% (active).
In the case of `O=C(O)c1ccc(-n2cc(/C=N/Nc3ccc(Cl)cc3)c(-c3ccc(F)c(F)c3)n2)cc1`, the growth is reported as 83.2%.
With `Cc1nn(CCO)c(C)c1N=[N+]([O-])c1c(C)nn(CCO)c1C` the growth was -59% (active).
Work on `Cc1[nH]c(-c2nc3ccccc3[nH]2)c(C)c1C(=O)N1CCc2sccc2C1` yielded a growth of 70.2%.
In the case of `CCc1ccc(CCCC(=O)O)cc1`, the growth is reported as 107%.
Compound `C=CCNC(=O)c1ccc(OC)cc1` has a growth of 124%.
`Cc1ccc(-c2nn(-c3ccccc3)cc2C=C2C(=O)ON=C2C(C)C)cc1` was tested, and the growth was 94%.
Work on `CCOC(=O)c1cc(/C=C/c2cccc(Cl)c2)on1` yielded a growth of 60.3%.
With `NC(=O)N1N=C(c2ccc(Cl)cc2)CC1c1cn(-c2ccccc2)nc1-c1ccc(Cl)cc1` (stereo not given) the growth was 69.1%.
Compound `COc1ccc(OC)c(C2OC(c3ccc4ccccc4c3O)=NN2C(C)=O)c1` (stereo not given) has a growth of 53.9%.
Compound `C#C[C@]1(O)CC[C@H]2[C@@H]3CC=C4c5nc(Nc6ccccn6)sc5CC[C@]4(C)[C@H]3CC[C@@]21C` has a growth of 14.2%.
Compound `c1cnc2c(-c3nc4ccc5[nH]ncc5c4c4c3CCCC4)c[nH]c2c1` has a growth of 10.9%.
For `NCCCNc1nc2ccccc2c2c(=O)c3cccc(F)c3sc12`, the growth was -11.3% (active).
With `CCOC(=O)CC[C@H](NC(=O)c1ccc(NC)c2ccccc12)C(=O)OCC` the growth was 95.1%.
`Cc1c(Cl)cccc1NC(=S)NC(=O)c1ccccc1` gave a growth of 33.9%.
`CN1C(=O)C2(SCC(C(=O)NCC(=O)OC(C)(C)C)N2C(=O)C2CCCCC2)c2ccccc21` (stereo not given) showed a growth of 104%.
With `Cc1ccc(N(CC(=O)Nc2ccc(S(=O)(=O)N3CCC(N4CCCC4)CC3)cc2)S(=O)(=O)c2ccc(Cl)cc2)cc1` the growth was -19.6% (active).

— PubChem BioAssay (NCI)
